Values joined by “and” are separate entries in the source; they are usually repeats but may differ in a detail not shown here. Equal values may be shown once. ± gives the uncertainty stated by the source.
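Note: viable cell number estimated from Alamar Blue fluorescence read at 560/90, part of a single-dose primary screen of an FDA-approved drug library.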

The assay deals with U87. Description: cell viability relative to vehicle control; higher = less growth inhibition (less active). The conditions noted are these: 10 µM; 72 h.
For the molecule `CCc1oc2ccccc2c1C(=O)c1cc(Br)c(O)c(Br)c1`, the cell viability came to 107.7 ± 0.81%. Turning to `CC(C)[C@H]1CC[C@H](C(=O)N[C@H](Cc2ccccc2)C(=O)O)CC1`, the cell viability is 108 ± 1.6%. `COc1ccnc(C[S+]([O-])c2nc3cc(OC(F)F)ccc3[nH]2)c1OC` (centres undefined): the cell viability was 125.2 ± 1.1%. `CC1=C(C(=O)O)N2C(=O)[C@@H](NC(=O)[C@H](N)c3ccccc3)[C@H]2SC1` [Cephalexin monohydrate]: the cell viability was determined as 100 ± 1.7%. The same measure for `CN(C)CC[C@@H](c1ccc(Cl)cc1)c1ccccn1`: 104 ± 1.6%; for `CN(C)CCC[C@@]1(c2ccc(F)cc2)OCc2cc(C#N)ccc21`: 103 ± 1.9%; for `COCCCOc1ccnc(C[S+]([O-])c2nc3ccccc3[nH]2)c1C` (centres undefined): 108.6 ± 0.87%. As to `CC[C@H](C)C(=O)O[C@H]1CCC=C2C=C[C@H](C)[C@H](CC[C@@H]3C[C@@H](O)CC(=O)O3)[C@H]21` [mevastatin], the cell viability is 89.1 ± 3.1%. As for `CN(CCOc1ccc(CC2SC(=O)NC2=O)cc1)c1ccccn1` (centres undefined), the cell viability is 100% and 110%. For the molecule `OCCOCCN1CCN(C2=Nc3ccccc3Sc3ccccc32)CC1`, the cell viability was determined as 99.6 ± 2.8%. For `CC(Oc1c(Cl)cccc1Cl)C1=NCCN1` (centres undefined), the cell viability came to 113 ± 11%. In the case of `Nc1nc(Cl)nc2c1ncn2[C@@H]1O[C@H](CO)[C@@H](O)[C@H]1O`, the cell viability is 90.6 ± 3%.

For `COc1cc(C)nc(-n2nc(C)cc2OC)n1`, the cell viability stood at 104 ± 1.9%. Turning to `CC(C)/N=c1\cc2n(-c3ccc(Cl)cc3)c3ccccc3nc-2cc1Nc1ccc(Cl)cc1`, the cell viability came to 51.3 ± 3%. With `CC(=O)OCC(=O)NCCCOc1cccc(CN2CCCCC2)c1`, the cell viability is 102 ± 1.4%. Regarding `O=C1N(c2ccccc2)c2ccccc2C1(Cc1ccncc1)Cc1ccncc1`, the cell viability is 106 ± 2.1%. Regarding `Cc1cccc(C)c1NC(=O)C(C)N` (centres undefined), the cell viability stood at 104 ± 2.3%. With `CCCc1nc(C(C)(C)O)c(C(=O)OCc2oc(=O)oc2C)n1Cc1ccc(-c2ccccc2-c2nnn[nH]2)cc1`, the cell viability was 102 ± 1.9%. For the molecule `O=C1CN2Cc3c(ccc(Cl)c3Cl)N=C2N1`, the cell viability stood at 103 ± 2.1%. Regarding `Nc1nc2ccc(OC(F)(F)F)cc2s1` [Riluzole], the cell viability was 98.1 ± 1.5%.

For the molecule `C[C@]12CC[C@@H]3c4ccc(O)cc4CC[C@H]3[C@@H]1CC[C@@H]2O`, the cell viability turned out to be 97.2 ± 2.4%.

As to `Cc1occc(=O)c1O`, the cell viability stood at 106 ± 1.4%. Regarding `CN1CCN(c2c(F)cc3c(=O)c(C(=O)O)cn4c3c2SCC4)CC1`, the cell viability was found to be 99.9 ± 1.7%. `CN(CCCN1c2ccccc2CCc2ccccc21)CC(=O)c1ccc(Cl)cc1`: the cell viability was found to be 107 ± 2.2%. With `C[C@H]1O[C@H](O[C@H]2[C@H](O)[C@@H](O)[C@@H](O[C@H]3[C@H](O)[C@@H](O)C(O)O[C@@H]3CO)O[C@@H]2CO)[C@H](O)[C@@H](O)[C@@H]1N[C@H]1C=C(CO)[C@@H](O)[C@H](O)[C@H]1O` (some centres undefined), the cell viability stood at 102.6 ± 0.92%. Consider `CCN(CC)C(=O)C1(c2ccccc2)CC1CN` (centres undefined) [Milnacipran], for which the cell viability was found to be 102 ± 1.5%. Then `COc1cccc2c1C(=O)c1c(O)c3c(c(O)c1C2=O)C[C@@](O)(C(=O)CO)C[C@@H]3O[C@H]1C[C@H](N)[C@H](O)[C@H](C)O1`, with 23.5 ± 4%; and `CC(=O)NCCCCCCNC(C)=O`, with 103.9 ± 0.65%; and `CCc1nn(CCCN2CCN(c3cccc(Cl)c3)CC2)c(=O)n1CCOc1ccccc1` [Nefazodone], with 100.5 ± 0.27%. Turning to `Clc1ccc(CO/N=C(\Cn2ccnc2)c2ccc(Cl)cc2Cl)c(Cl)c1`, the cell viability turned out to be 103 ± 3.9%. With `CC1=Nc2ccc(Cl)cc2S(=O)(=O)N1`, the cell viability amounted to 101 ± 1.6%.

As for `COc1ccc(-c2oc3c(CC=C(C)C)c(O[C@@H]4O[C@H](CO)[C@@H](O)[C@H](O)[C@H]4O)cc(O)c3c(=O)c2O[C@@H]2O[C@@H](C)[C@H](O)[C@@H](O)[C@H]2O)cc1`, the cell viability turned out to be 105 ± 1.9%.

Turning to `N[C@@H]1CONC1=O`, the cell viability turned out to be 96.3 ± 5%. For the molecule `CSc1nc2cc(Cl)c(Oc3cccc(Cl)c3Cl)cc2[nH]1`, the cell viability was found to be 103 ± 2.5%. For `CCC(=O)O[C@]1(C(=O)SCF)[C@H](C)C[C@H]2[C@@H]3C[C@H](F)C4=CC(=O)C=C[C@]4(C)[C@@]3(F)[C@@H](O)C[C@@]21C`, the cell viability was found to be 105 ± 2.2%. Then `CCCN1CCCC[C@H]1C(=O)Nc1c(C)cccc1C`, with 107 ± 1.1%. The same measure for `CCCCCCCCCCC[C@@H](C[C@@H]1OC(=O)[C@H]1CCCCCC)OC(=O)[C@H](CC(C)C)NC=O`: 103 ± 3.9%; for `CN1CCN(C2=Nc3cc(F)ccc3Cc3ccccc32)CC1` [Fluperlapine]: 106 ± 3.3%; for `C=CC1=C(C(=O)O)N2C(=O)[C@@H](NC(=O)/C(=N\O)c3csc(N)n3)[C@H]2SC1`: 107 ± 1.5%.

Values taken from the supplement of paper PMC3898565.
